Results reported in PubChem BioAssay AID1159580 (chemical genetic matrix, 2015).
“And” between values parts separate entries of the source, which are not always exact repeats. Equal values may be shown once. The whole screen tested about 5,500 compounds, of which about 2,000 (36%) were called active. Roughly 18% stayed inconclusive and do not appear here. No stated cut-off is given here; in the data, active means normalized growth mostly below about 0.91 (no sharp cut-off); inconclusive means no clear call, values can overlap the other calls; inactive means mostly above about 0.92. This is one part of the list. More than one record can exist for a structure, and the calls need not agree.

Assay: chemical genetic growth profiling, strain panel (AID 1159580);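 further: tested at 20 µM; growth read once vehicle control cultures reached saturation at 30 °C; 1 = growth at the plate median or of vehicle wells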
Conditions: S. cerevisiae deletion strains, growth OD

**Q.** For `CN1CCN(CCCN2c3ccccc3Sc3ccc(Cl)cc32)CC1`, which normalized growth (locus YAL013W, strain DEP1, stronger effect = lower value) is on record?
**A.** 0.216 (active) and 1.03 (inactive)

**Q.** And the normalized growth (locus YAL021C, strain ccr4, stronger effect = lower value)?
**A.** 0.706 (active)

**Q.** What about the normalized growth (locus YAL026C, strain drs2, stronger effect = lower value) of the same compound?
**A.** 0.0669 (active)

**Q.** What about the normalized growth (locus YAL030W, strain snc1, stronger effect = lower value) of the same compound?
**A.** 0.922 (active)

**Q.** What about the normalized growth (locus YAL040C, strain CLN3, stronger effect = lower value) of the same compound?
**A.** 0.97 (inactive)

**Q.** What about the normalized growth (locus YBL061C, strain skt5, stronger effect = lower value) of the same compound?
**A.** 0.888 (active)

**Q.** What about the normalized growth (locus YBR009C, strain hhf1, stronger effect = lower value) of the same compound?
**A.** 0.8 (active)

**Q.** What about the normalized growth (locus YBR021W, strain FUR4, stronger effect = lower value) of the same compound?
**A.** 0.413 (active)

**Q.** And the normalized growth (locus YBR023C, strain chs3, stronger effect = lower value)?
**A.** 0.868 (active)

**Q.** And the normalized growth (locus YBR171W, strain sec66, stronger effect = lower value)?
**A.** 0.987 (inactive)

**Q.** What about the normalized growth (locus YBR229C, strain ROT2, stronger effect = lower value) of the same compound?
**A.** 1 (inactive)

**Q.** And the normalized growth (locus YBR231C, strain swc5, stronger effect = lower value)?
**A.** 0.663 (active)

**Q.** What about the normalized growth (locus YCL011C, strain gbp2, stronger effect = lower value) of the same compound?
**A.** 0.772 (active)

**Q.** What about the normalized growth (locus YCL016C, strain dcc1, stronger effect = lower value) of the same compound?
**A.** 0.938 (inactive)

**Q.** What about the normalized growth (locus YCL029C, strain bik1, stronger effect = lower value) of the same compound?
**A.** 1.03 (inactive)

**Q.** What about the normalized growth (locus YCL061C, strain MRC1 (second series), stronger effect = lower value) of the same compound?
**A.** 0.997 (inactive)

**Q.** What about the normalized growth (locus YCL069W, strain vba3, stronger effect = lower value) of the same compound?
**A.** 0.966 (inactive)

**Q.** What about the normalized growth (locus YCR088W, strain abp1, stronger effect = lower value) of the same compound?
**A.** 0.831 (active)

**Q.** And the normalized growth (locus YDL005C, strain med2, stronger effect = lower value)?
**A.** 1 (inactive)

**Q.** And the normalized growth (locus YDL035C, strain GPR1, stronger effect = lower value)?
**A.** 0.214 (active)

**Q.** What about the normalized growth (locus YDL040C, strain nat1, stronger effect = lower value) of the same compound?
**A.** 0.964 (inactive)

**Q.** And the normalized growth (locus YDL074C, strain BRE1, stronger effect = lower value)?
**A.** 0.296 (active)

**Q.** What about the normalized growth (locus YDL101C, strain DUN1, stronger effect = lower value) of the same compound?
**A.** 0.965 (inactive)

**Q.** What about the normalized growth (locus YDL134C, strain PPH21, stronger effect = lower value) of the same compound?
**A.** 0.982 (inactive)

**Q.** And the normalized growth (locus YDL185W, strain tfp1, stronger effect = lower value)?
**A.** 0.964 (inactive)

**Q.** What about the normalized growth (locus YDL192W, strain arf1, stronger effect = lower value) of the same compound?
**A.** 0.0937 (active)

**Q.** And the normalized growth (locus YDR001C, strain nth1, stronger effect = lower value)?
**A.** 0.993 (inactive)

**Q.** What about the normalized growth (locus YDR069C, strain doa4, stronger effect = lower value) of the same compound?
**A.** 0.804 (active)

**Q.** And the normalized growth (locus YDR101C, strain arx1, stronger effect = lower value)?
**A.** 0.929 (inactive)

**Q.** What about the normalized growth (locus YDR137W, strain rgp1, stronger effect = lower value) of the same compound?
**A.** 1.26 [resistant] (active)

**Q.** What about the normalized growth (locus YDR150W, strain NUM1, stronger effect = lower value) of the same compound?
**A.** 0.563 (active)

**Q.** And the normalized growth (locus YDR159W, strain sac3, stronger effect = lower value)?
**A.** 0.974 (inactive)

**Q.** And the normalized growth (locus YDR162C, strain NBP2, stronger effect = lower value)?
**A.** 0.0524 (active)

**Q.** What about the normalized growth (locus YDR195W, strain ref2) of the same compound?
**A.** 1.15 [resistant] (active)

**Q.** What about the normalized growth (locus YDR297W, strain sur2, stronger effect = lower value) of the same compound?
**A.** 0.968 (inactive)

**Q.** And the normalized growth (locus YDR318W, strain mcm21, stronger effect = lower value)?
**A.** 0.91 (active)

**Q.** What about the normalized growth (locus YDR334W, strain swr1, stronger effect = lower value) of the same compound?
**A.** 0.94 (inactive)

**Q.** What about the normalized growth (locus YDR335W, strain msn5, stronger effect = lower value) of the same compound?
**A.** 0.96 (inactive)

**Q.** And the normalized growth (locus YDR363W, strain ESC2, stronger effect = lower value)?
**A.** 0.891 (inactive)

**Q.** What about the normalized growth (locus YDR388W, stronger effect = lower value) of the same compound?
**A.** 0.805 (active)

**Q.** And the normalized growth (locus YDR392W, strain spt3, stronger effect = lower value)?
**A.** 0.954 (inactive)

**Q.** What about the normalized growth (locus YDR502C, strain sam2, stronger effect = lower value) of the same compound?
**A.** 0.39 (active)

**Q.** What about the normalized growth (locus YEL003W, strain gim4, stronger effect = lower value) of the same compound?
**A.** 0.832 (active)

**Q.** What about the normalized growth (locus YEL037C, strain rad23, stronger effect = lower value) of the same compound?
**A.** 0.963 (inactive)

**Q.** And the normalized growth (locus YEL061C, strain CIN8 (second series), stronger effect = lower value)?
**A.** 0.986 (inactive)

**Q.** What about the normalized growth (locus YEL061C, strain CIN8, stronger effect = lower value) of the same compound?
**A.** 0.664 (active)

**Q.** And the normalized growth (locus YER002W, strain NOP16, stronger effect = lower value)?
**A.** 1 (inactive)

**Q.** And the normalized growth (locus YER015W, strain faa2, stronger effect = lower value)?
**A.** 0.556 (active)

**Q.** And the normalized growth (locus YER016W, strain bim1, stronger effect = lower value)?
**A.** 0.972 (inactive)

**Q.** And the normalized growth (locus YER110C, stronger effect = lower value)?
**A.** 1.02 (inactive)

**Q.** And the normalized growth (locus YER111C, strain swi4, stronger effect = lower value)?
**A.** 0.993 (inactive)

**Q.** And the normalized growth (locus YER155C, strain BEM2 (second series), stronger effect = lower value)?
**A.** 0.861 (active)

**Q.** And the normalized growth (locus YER155C, strain BEM2, stronger effect = lower value)?
**A.** 1.04 (inactive)

**Q.** And the normalized growth (locus YER167W, strain BCK2, stronger effect = lower value)?
**A.** 0.858 (active)

**Q.** What about the normalized growth (locus YFR010W, strain ubp6, stronger effect = lower value) of the same compound?
**A.** 0.734 (active)

**Q.** And the normalized growth (locus YGL078C, strain dbp3, stronger effect = lower value)?
**A.** 0.966 (inactive)

**Q.** What about the normalized growth (locus YGL086W, strain mad1, stronger effect = lower value) of the same compound?
**A.** 0.61 (active)

**Q.** What about the normalized growth (locus YGL167C, strain pmr1, stronger effect = lower value) of the same compound?
**A.** 0.947 (inactive)

**Q.** What about the normalized growth (locus YGL173C, strain kem1, stronger effect = lower value) of the same compound?
**A.** 0.874 (active)

**Q.** And the normalized growth (locus YGL227W, strain vid30, stronger effect = lower value)?
**A.** 0.997 (inactive)

**Q.** What about the normalized growth (locus YGL240W, strain doc1, stronger effect = lower value) of the same compound?
**A.** 1.01 (inactive)

**Q.** And the normalized growth (locus YGL248W, strain PDE1, stronger effect = lower value)?
**A.** 0.99 (inactive)

**Q.** What about the normalized growth (locus YGL253W, strain hxk2, stronger effect = lower value) of the same compound?
**A.** 0.927 (inactive)

**Q.** What about the normalized growth (locus YGR078C, strain PAC10, stronger effect = lower value) of the same compound?
**A.** 0.594 (active)

**Q.** And the normalized growth (locus YGR135W, strain pre9, stronger effect = lower value)?
**A.** 0.544 (active)

**Q.** And the normalized growth (locus YGR229C, strain SMI1, stronger effect = lower value)?
**A.** 0.065 (active) and 1.02 (inactive)

**Q.** What about the normalized growth (locus YGR252W, strain gcn5, stronger effect = lower value) of the same compound?
**A.** 0.309 (active)

**Q.** And the normalized growth (locus YHR013C, strain ard1, stronger effect = lower value)?
**A.** 0.872 (inactive)

**Q.** What about the normalized growth (locus YHR027C, strain rpn1, stronger effect = lower value) of the same compound?
**A.** 0.594 (active)

**Q.** What about the normalized growth (locus YHR030C, strain SLT2, stronger effect = lower value) of the same compound?
**A.** 0.465 (active) and 1.02 (inactive)

**Q.** What about the normalized growth (locus YHR079C, strain IRE1 (second series), stronger effect = lower value) of the same compound?
**A.** 0.969 (inactive)

**Q.** What about the normalized growth (locus YHR079C, strain IRE1, stronger effect = lower value) of the same compound?
**A.** 1 (inactive)

**Q.** And the normalized growth (locus YHR094C, strain hxt1, stronger effect = lower value)?
**A.** 1 (inactive)

**Q.** And the normalized growth (locus YHR129C, strain ARP1, stronger effect = lower value)?
**A.** 0.932 (inactive)

**Q.** And the normalized growth (locus YHR142W, strain chs7, stronger effect = lower value)?
**A.** 0.854 (active)

**Q.** What about the normalized growth (locus YHR200W, strain rpn10, stronger effect = lower value) of the same compound?
**A.** 0.869 (active)

**Q.** What about the normalized growth (locus YIL066C, strain RNR3, stronger effect = lower value) of the same compound?
**A.** 0.793 (active)

**Q.** And the normalized growth (locus YIL073C, strain SPO22, stronger effect = lower value)?
**A.** 0.854 (inactive)

**Q.** And the normalized growth (locus YIL125W, strain kgd1, stronger effect = lower value)?
**A.** 0.958 (inactive)

**Q.** What about the normalized growth (locus YIR030C, strain dcg1, stronger effect = lower value) of the same compound?
**A.** 1 (inactive)

**Q.** What about the normalized growth (locus YJL092W, strain hpr5, stronger effect = lower value) of the same compound?
**A.** 0.942 (inactive)

**Q.** And the normalized growth (locus YJL095W, strain BCK1 (second series), stronger effect = lower value)?
**A.** 0.919 (active)

**Q.** What about the normalized growth (locus YJL095W, strain BCK1, stronger effect = lower value) of the same compound?
**A.** 0.494 (active) and 1.04 (inactive)

**Q.** And the normalized growth (locus YJL115W, strain asf1, stronger effect = lower value)?
**A.** 0.99 (inactive)

**Q.** What about the normalized growth (locus YJL129C, strain trk1, stronger effect = lower value) of the same compound?
**A.** 0.83 (active)

**Q.** What about the normalized growth (locus YJL134W, strain LCB3, stronger effect = lower value) of the same compound?
**A.** 0.991 (inactive)

**Q.** And the normalized growth (locus YJL154C, strain vps35, stronger effect = lower value)?
**A.** 0.982 (inactive)

**Q.** And the normalized growth (locus YJL164C, strain tpk1, stronger effect = lower value)?
**A.** 0.878 (active)

**Q.** And the normalized growth (locus YJL166W, strain qcr8, stronger effect = lower value)?
**A.** 0.809 (active)

**Q.** What about the normalized growth (locus YJL168C, strain set2, stronger effect = lower value) of the same compound?
**A.** 1.01 (inactive)

**Q.** What about the normalized growth (locus YJL187C, strain SWE1 (second series), stronger effect = lower value) of the same compound?
**A.** 0.85 (active)

**Q.** What about the normalized growth (locus YJR043C, strain POL32, stronger effect = lower value) of the same compound?
**A.** 0.247 (active)

**Q.** What about the normalized growth (locus YJR066W, strain TOR1, stronger effect = lower value) of the same compound?
**A.** 0.968 (inactive)

**Q.** What about the normalized growth (locus YJR075W, strain HOC1, stronger effect = lower value) of the same compound?
**A.** 0.131 (active)
